In the library only some 1.5% were active in any assay of this set; here they are far more common.
SARS 3CLpro inh: SARS-CoV 3CLpro protease inhibitors, primary screen, biochemical, quenched FRET. recombinant SARS-CoV 3CLpro, quenched FRET peptide cleavage. Replicase polyprotein 1ab (Severe acute respiratory syndrome coronavirus), P0C6X7. 290,000 compounds, 0.14% hits. inhibition, % at 6 µM; in the data active = inhibition above about 12%
RecA intein inh: Mtb RecA intein splicing inhibitors, primary screen, biochemical, fluorescence, HTS; cell-free RecA intein splicing; inhibition, % (test concentration not listed); 290,000 compounds, 0.75% hits; in the data active = inhibition above about 30%
Target sequence (P9WHJ3 whole entry, looked up): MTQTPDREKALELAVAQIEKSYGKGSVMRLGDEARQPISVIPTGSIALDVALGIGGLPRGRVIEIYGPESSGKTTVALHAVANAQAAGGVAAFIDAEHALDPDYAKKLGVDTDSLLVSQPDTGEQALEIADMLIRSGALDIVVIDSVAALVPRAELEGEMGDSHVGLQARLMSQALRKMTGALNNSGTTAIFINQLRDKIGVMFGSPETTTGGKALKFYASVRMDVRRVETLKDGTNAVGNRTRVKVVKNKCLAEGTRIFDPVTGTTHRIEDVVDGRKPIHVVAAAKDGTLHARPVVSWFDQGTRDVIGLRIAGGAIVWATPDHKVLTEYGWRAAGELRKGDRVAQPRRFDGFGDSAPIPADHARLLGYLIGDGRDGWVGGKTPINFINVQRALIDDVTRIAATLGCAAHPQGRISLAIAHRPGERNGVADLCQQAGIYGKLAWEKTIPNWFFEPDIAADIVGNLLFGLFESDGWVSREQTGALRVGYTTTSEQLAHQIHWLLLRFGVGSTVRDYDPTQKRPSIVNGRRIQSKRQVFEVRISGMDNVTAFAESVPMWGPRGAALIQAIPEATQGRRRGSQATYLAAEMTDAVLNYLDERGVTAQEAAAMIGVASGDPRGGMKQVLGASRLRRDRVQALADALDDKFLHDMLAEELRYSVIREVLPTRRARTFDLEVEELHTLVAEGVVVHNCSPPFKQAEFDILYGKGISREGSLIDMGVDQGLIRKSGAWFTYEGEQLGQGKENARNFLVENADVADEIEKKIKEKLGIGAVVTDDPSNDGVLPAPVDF
CCHF vOTU inh-1: CCHFV vOTU protease inhibitors, primary screen, biochemical, Pep-AMC substrate, fluorescence; 370,000 compounds, 0.55% hits; AID 651958, 2012; inhibition, % at 11.5 µM; Crimean-Congo hemorrhagic fever virus L polyprotein viral ovarian tumor (vOTU) protease …
VHR inh abs: VHR1 phosphatase inhibitors, primary screen, biochemical, absorbance, uHTS; Dual specificity protein phosphatase 3 (Homo sapiens), P51452; recombinant VHR phosphatase, pNPP absorbance; inhibition, % at 13.3 µM; 290,000 compounds, 0.52% hits; in the data active = inhibition above about 50%
CCHF vOTU inh-2: CCHFV vOTU protease inhibitors, confirmation, biochemical, Pep-AMC substrate, fluorescence | shares compounds with CCHF vOTU inh-1 | Recombinant CCHFV vOTU | inhibition, % at 11.5 µM | 1,900 compounds, 17% hits | AID 686976, 2013
Hits are given with their value. Cut-off read from the data, not from the text of the source, unless noted: active = inhibition above about 30%; inactive = the rest.

`CCOc1ccc(/C=C/C(=O)Nc2ccccc2C(F)(F)F)cc1` gave SARS 3CLpro inh inactive, RecA intein inh inactive, CCHF vOTU inh-1 30, VHR inh abs inactive and CCHF vOTU inh-2 inactive.
Screening Cc1nn(C)cc1C1C(C#N)=C(N)N(c2ccc(F)c([N+](=O)[O-])c2)C2=C1C(=O)CCC2 (stereo not given) returned SARS 3CLpro inh inactive, RecA intein inh inactive, CCHF vOTU inh-1 29.8, VHR inh abs inactive and CCHF vOTU inh-2 inactive.
`CCCCCCCCN1C(=O)[C@@H](CC(=O)N2CCOCC2)C[C@@]2(C(=O)OC)C1=C[C@H](C(C)(C)C)O[C@@H]2C` gave CCHF vOTU inh-1 31 and CCHF vOTU inh-2 inactive.
Cc1cccc(Cn2c(C(=O)OC(C)C)cc3c2ccn3C)c1 was read as SARS 3CLpro inh inactive, RecA intein inh inactive, CCHF vOTU inh-1 35, VHR inh abs inactive and CCHF vOTU inh-2 inactive.
For N/C(=N\OC(=O)c1cccc(C(F)(F)F)c1)c1cnccn1 the results were SARS 3CLpro inh inactive, RecA intein inh inactive, CCHF vOTU inh-1 inactive and VHR inh abs inactive.
COc1ccccc1N(C)S(=O)(=O)c1ccc(C(=O)Nc2cccc(S(=O)(=O)N3CCOCC3)c2)cc1 was read as CCHF vOTU inh-1 35 and CCHF vOTU inh-2 inactive.
Screening COc1cccc(C2=NOC(C(=O)Nc3cc(C)nn3-c3ccccc3)C2)c1OC (stereo not given) returned SARS 3CLpro inh inactive, RecA intein inh inactive, CCHF vOTU inh-1 inactive and VHR inh abs inactive.
Cc1cc2nccc(-c3ccc(Cl)cc3Cl)n2n1 was read as SARS 3CLpro inh inactive, RecA intein inh inactive, CCHF vOTU inh-1 inactive and VHR inh abs inactive.
`O=S1(=O)c2cc(Cl)ccc2N2CC[C@H](C2)N1Cc1ccc(Cl)c(Cl)c1` gave CCHF vOTU inh-1 inactive.
`COc1cccc(/C=N/Nc2ccnc(=O)[nH]2)c1O` gave SARS 3CLpro inh inactive, RecA intein inh inactive, CCHF vOTU inh-1 30.9, VHR inh abs inactive and CCHF vOTU inh-2 inactive.
Screening NC(=O)C1CCN(C2=C(NS(=O)(=O)c3ccccc3)C(=O)c3ccccc3C2=O)CC1 returned SARS 3CLpro inh inactive, RecA intein inh inactive, CCHF vOTU inh-1 inactive and VHR inh abs inactive.
For O=C(CCc1nc2ccccc2s1)NC1CCOC1=O (stereo not given) the results were SARS 3CLpro inh inactive, RecA intein inh inactive, CCHF vOTU inh-1 inactive and VHR inh abs inactive.
For Cc1cc(C(=O)Nc2cccc(S(=O)(=O)N3CCOCC3)c2)c2ccccc2n1 the results were CCHF vOTU inh-1 35 and CCHF vOTU inh-2 inactive.
`CCc1ccc(OCC(=O)NC(NC(=S)Nc2ccccc2C)C(Cl)(Cl)Cl)cc1` (stereo not given) gave SARS 3CLpro inh inactive, RecA intein inh inactive, CCHF vOTU inh-1 30, VHR inh abs inactive and CCHF vOTU inh-2 inactive.
For COc1cc(N)c(C(=O)c2nccc3cc(OC)c(OC)cc23)cc1OC the results were SARS 3CLpro inh inactive, RecA intein inh inactive, CCHF vOTU inh-1 inactive and VHR inh abs inactive.
Screening CCc1ccc(C(=O)Cn2ncc(Cl)c(Cl)c2=O)cc1 returned SARS 3CLpro inh inactive, RecA intein inh inactive, CCHF vOTU inh-1 inactive and VHR inh abs inactive.
Screening CCN1CCN(c2ccc(S(=O)(=O)N3CCOCC3)cc2NC(=O)c2ccc(C(F)(F)F)cc2)CC1 returned RecA intein inh inactive, CCHF vOTU inh-1 34 and CCHF vOTU inh-2 inactive.
Screening O=[N+]([O-])c1ccc2c(c1)CO[C@]21O[C@H](CCO)C[C@H](O)[C@H]1O returned CCHF vOTU inh-1 inactive.
For CN(C)c1ccc(NC2=C(Cl)C(=O)c3ccccc3C2=O)cc1 the results were SARS 3CLpro inh inactive, RecA intein inh inactive, CCHF vOTU inh-1 56.4, VHR inh abs inactive and CCHF vOTU inh-2 inactive.
COC(=O)[C@]12C[C@H](CC(=O)NCC3CCCCC3)C(=O)N(CCc3ccc(OC)c(OC)c3)C1=C[C@H](C(C)(C)C)O[C@@H]2C was read as CCHF vOTU inh-1 31 and CCHF vOTU inh-2 inactive.
CC(C)Oc1ccc(CN2CCC2(C)C(=O)Nc2ccc3c(c2)OCO3)cc1 (stereo not given) was read as CCHF vOTU inh-1 34.2 and CCHF vOTU inh-2 inactive.
CCCCOCCCNS(=O)(=O)c1ccccc1 was read as SARS 3CLpro inh inactive, RecA intein inh inactive, CCHF vOTU inh-1 inactive and VHR inh abs inactive.
O=C1c2ccccc2C(c2nnnn2-c2ccc3c(c2)OCCO3)N1CCc1ccccc1F (stereo not given) was read as CCHF vOTU inh-1 inactive.

Screening results as filed in PubChem.
